# Mdm2-MdmX inh: inhibitors of human Mdm2/MdmX interaction; O15151+Q00987; SaOS-2 split-luciferase Mdm2/MdmX complementation, luminescence; inhibition, % at 8 µM; hit rate 3% among 330,000; AID 485346;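 active means inhibition of at least 50% at 8 µM in the primary screen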
# Beta cell apopt: beta cell apoptosis inhibition; hit rate 0.8% among 300,000; INS-1E cytokine-induced death, ATP luminescence, 48 h; percent of positive-control rescue, neutral wells zero; protection from apoptosis, % (concentration not given with the values); AID 435005;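 active means Every replicate reaches about 75%, or at least half do and their mean reaches it too, limit read from the data; inconclusive means At least half of replicates reach the limit but their mean does not; inactive means Under half of replicates reach the limit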;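 further: 0% = cytokine-treated negative control wells and 100% = positive control rescue; higher means more ATP so stronger rescue from cytokine killing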
# CSC inhib: cancer stem cell inhibition; cancer stem cell-like cells viability, luminescence; inhibition, % at 7.5 µM; hit rate 1.1% among 300,000; in the data active means inhibition above about 75%; inconclusive means no clear call, values can overlap the other calls; tested in HMLE shEcad cells
# Calb FLC: affects C. albicans growth with fluconazole; C. albicans CaCi-2 (fluconazole-resistant clinical isolate) + fluconazole, Alamar Blue growth, 48 h; growth inhibition, % (no concentration beside the values); hit rate 0.57% among 300,000; AID 1979;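 active means growth inhibition above about 58% in most replicates, limit read from the data, passing the limit was not always enough; inconclusive means exactly half the replicates above a set limit; inactive means most replicates below a set limit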;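 further: all wells also contain fluconazole at 8 µg/ml as a sub-toxic cotreatment; 0% = median of DMSO wells and 100% = median of geldanamycin control wells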
# MPTP inh: permeability transition pore inhibition; isolated mouse mitochondria, Ca2+ swelling absorbance, 30 min; inhibition, % at 10 µM; hit rate 1.4% among 360,000;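 active means inhibition of 50% or more, scaled per plate between neutral and stimulator controls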;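 further: 0% = DMSO wells given calcium and 100% = 1 mM EGTA wells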
# SKKanGAS inh: blocks kanamycin growth of S. pyogenes SKKanGAS strain; BacTiter-Glo, 6 h; inhibition, % at 7.5 µM; hit rate 1.3% among 300,000; AID 1662;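 active means mean replicate score, as percent of positive control median, at least 50; inconclusive means mean below 50 but one replicate at or above 50; inactive means mean and every replicate below 50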;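 further: strain carries kanamycin resistance gene driven by streptokinase promoter and grows in 40 µg/ml kanamycin; loss of luminescence reflects streptokinase promoter inhibition or plain growth inhibition; 0% = median of DMSO wells and 100% = positive control at its reference dose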
# Mdm2 MdmX conf: confirmation of human Mdm2/MdmX interaction inhibitors; Mdm2-MdmX binding, luminescent assay; hit rate 55% among 10,000; shares compounds with Mdm2-MdmX inh; AID 489028; inhibition, % at 8 µM; in the data active means inhibition above about 40%
# Full FLuc ctr: counter-screen for Mdm2/MdmX inhibitors: full-length luciferase. shares compounds with Mdm2-MdmX inh. SaOS-2 full-length luciferase counterscreen, luminescence. inhibition, % at 8 µM. hit rate 77% among 6,200. AID 504607;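 active means mean inhibition at 8 µM reaching about 37%, which flags the compound as non-specific, limit read from the data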;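 further: p53-null SaOS-2 cells with luciferase driven by a doxycycline-inducible promoter; compound on cells about two nights before reading with doxycycline added after day one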
# Rh123 counter: membrane potential counter-screen of mitochondrial pore inhibitors; shares compounds with MPTP inh; isolated mitochondria, Rhodamine 123 fluorescence; inhibition, % at 10 µM; hit rate 78% among 5,000; AID 624504; in the data active means inhibition above about 22%;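 further: 0% = DMSO vehicle and 100% = positive control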
# MPTP abs DR: dose response confirmation of mitochondrial permeability transition pore inhibitors. hit rate 58% among 780. IC50, µM. AID 651561. isolated mitochondria swelling, absorbance. shares compounds with MPTP inh; in the data active means IC50 below about 20 µM
# MPTP counter DR: MPTP inhibitor counter-screen activity, dose response; isolated mitochondria counterscreen, fluorescence read-out; shares compounds with MPTP inh; hit rate 49% among 780; AID 651564; IC50, µM; in the data active means IC50 below about 80 µM
# * = called active by the depositor; u = inconclusive; x = no result given. This is a sample that favours compounds with a hit; in the whole collection about 5.4% have one here.
SMILES,Mdm2-MdmX inh,Beta cell apopt,CSC inhib,Calb FLC,MPTP inh,SKKanGAS inh,Mdm2 MdmX conf,Full FLuc ctr,Rh123 counter,others
CCn1c2ccccc2c2cc(CNCc3ccc(OC)cc3OC)ccc21,100.3*,8.8,-0.9,u,73.2*,16.1,59.9*,53.7*,37.1*,
CCSc1ccc2c(c1)N(CCCN1CCN(C)CC1)c1ccccc1S2,60.3*,7.7,77.5*,x,95.7*,x,21.2,x,-20.0,
NC(N)=NS(=O)(=O)c1ccc(N/C=C/C(=O)c2ccc(Cl)c(Cl)c2)cc1,10.2,-1.5,9.1,-6.8,0.6,-5.0,x,x,x,
Cc1ccc(S(=O)(=O)c2nnn3c2nc(Nc2cccc(C)c2)c2ccccc23)cc1,53.9*,x,20.1,u,64.8*,-2.2,8.6,x,24.8*,
O=C(N/N=C/c1c(O)ccc2ccccc12)c1cccc(C(F)(F)F)c1,74.2*,x,x,89.8*,98.9*,120.2*,81.2*,21.1,42.3*,
Cc1ccccc1CN1CCNC(=O)C1CC(=O)NCCN1CCCCC1=O (configuration not stated),36.2,-6.8,0.6,-1.0,0.0,0.4,x,x,x,
CS(=O)(=O)c1ncc(Cl)c(C(=O)Nc2ccc3ccccc3c2)n1,x,x,x,-7.2,8.4,-6.3,x,x,x,
NCC(c1ccccc1Cl)c1c[nH]c2ccccc12 (configuration not stated),41.3,-0.3,12.8,3.5,1.4,-3.5,x,x,x,
Cc1sc(NC(=O)c2ccco2)c(C(c2ccc(F)cc2)N2CCN(C)CC2)c1C (configuration not stated),53.5*,-5.2,-1.0,6.8,81.8*,3.2,36.0,73.7*,-23.4,
CC(C)(C)c1ccc(C(=O)NNC(=O)Cc2cccc3ccccc23)cc1,4.5,-3.6,9.3,2.6,0.1,-6.9,x,x,x,
Cc1ccc(C(=O)Nc2cccc([N+](=O)[O-])c2)cc1S(=O)(=O)Nc1ccc(C(=O)O)cc1,8.5,-3.6,3.6,12.4,3.4,7.7,x,x,x,
Cn1c(=O)[nH]c(=O)c2c1nc(N1CCN(C(=O)c3ccco3)CC1)n2CCCSc1ncccn1,x,x,x,x,-0.3,x,x,x,x,
Cc1ccc(NS(=O)(=O)c2cc(OCC(N)=O)c(C)cc2Cl)cc1C,43.1,2.5,-3.2,9.1,-6.9,4.7,x,x,x,
CN1CCCC(CN2c3ccccc3Sc3ccccc32)C1 (configuration not stated),51.4*,x,4.6,x,81.7*,-0.2,19.2,x,-18.0,
Cc1cccc(-n2c(C)cc(/C=N\NC(=O)c3ccco3)c2C)c1,-0.3,2.4,-10.9,6.6,1.9,7.4,x,x,x,
Cc1ccc(S(=O)(=O)Nc2ccccc2C(=O)Nc2nc(-c3ccc(F)cc3)cs2)cc1,85.8*,99.3*,0.1,-1.6,70.1*,105.6*,89.6*,22.4,13.9,
c1ccc(CNc2nc(NCc3ccccc3)c3ccccc3n2)cc1,100.2*,114.5*,135.4*,80.4*,70.4*,0.6,75.4*,50.8*,108.6*,
COc1cc2ccccc2cc1C(=O)N(CCN(C)C)c1nc2c(OC)ccc(OC)c2s1,60.6*,-1.0,37.2,37.4,67.4*,18.8,22.4,66.3*,-8.1,MPTP abs DR=>100;MPTP counter DR=52.1*
CC(C)c1ccc(NC(=O)CN2C(=O)c3ccccc3S2(=O)=O)cc1,36.9,0.9,8.7,4.9,0.3,-2.5,x,x,x,
Cc1cccc(C2(c3cccc(C)c3)CC2C(=O)Nc2ccc([N+](=O)[O-])cc2O)c1 (configuration not stated),90.1*,x,x,38.7,96.3*,72.4*,94.3*,50.8*,67.6*,
N#C/C(=N\Nc1cccc([N+](=O)[O-])c1)C(=O)c1ccc(Br)cc1,97.4*,104.2*,101.9*,97.3*,92.6*,30.0,89.3*,21.1,40.6*,
O=C(Nc1ccc2c(c1)oc1ccccc12)c1ccc2c(c1)OCO2,-36.1,15.1,24.9,-6.3,5.5,7.3,x,x,x,
Cc1cc(N2CCN(C)CC2)ccc1NC(=O)c1cccc(S(=O)(=O)N2CCc3ccccc3C2)c1,96.1*,5.2,54.0,-11.4,92.2*,6.5,36.1,73.0*,-0.6,
COc1ccc(-n2nc(C(=O)NCC(=O)NCc3ccc(F)cc3)c3ccccc3c2=O)c(OC)c1,x,x,x,x,1.8,x,x,x,x,
O=C(NCCNC(=O)c1ccc(Cl)cc1Cl)c1ccco1,4.9,-10.1,x,6.3,-0.3,7.8,x,x,x,
SMILES,Mdm2-MdmX inh,Beta cell apopt,CSC inhib,Calb FLC,MPTP inh,SKKanGAS inh,Mdm2 MdmX conf,Full FLuc ctr,Rh123 counter,others
Fc1ccc(Nc2nc(NCc3ccco3)c3ccccc3n2)cc1,77.5*,43.9,85.8*,-1.9,85.7*,11.4,13.4,x,81.8*,
CCCCc1cc(=O)oc2cc(OCc3nn[nH]n3)ccc12,17.0,-1.0,-0.1,2.4,0.8,3.9,x,x,x,
Cc1cc(C)nc(/N=C(\N)Nc2ccc(OCCC(C)C)cc2)n1,66.3*,52.0,47.9,-23.3,100.0*,2.9,49.3*,52.7*,91.0*,
COc1ccc(OC)c(NC(=O)COC(=O)c2c3c(nc4ccccc24)CCCC3)c1,84.6*,17.5,54.3,0.8,-1.3,12.4,63.3*,56.7*,x,
CCOc1ccc2nc(NC3=NC(C)(C)C=C(C)N3)nc(C)c2c1,71.6*,3.3,0.6,-12.3,86.2*,-2.9,33.9,x,85.0*,
CC(C)(C)N(NC(=O)Nc1ccc(Cl)c(Cl)c1)C(=O)c1ccccc1,86.3*,23.8,x,4.4,103.9*,43.6,66.5*,42.6*,96.9*,
Cn1nc(C(F)(F)F)c2cc(C(=O)Nc3ccc(C(F)(F)F)cc3)sc21,60.9*,35.3,71.8,22.7,91.2*,26.3,12.2,x,75.4*,
Clc1ccccc1-c1nnc2sc(CCc3ccccc3)nn12,15.3,2.1,-2.6,10.8,-3.2,10.4,x,x,x,
CN1CCC2(CC1)Nc1nc(SCc3ccc(Cl)cc3)nn1C1=C2CN(C)CC1,53.4*,-7.3,3.8,5.1,63.4*,3.3,33.6,x,-14.2,MPTP abs DR=9.72*;MPTP counter DR=>80
O=C(NC1CCCC1)c1sc(=S)n2c1[nH]c(=O)c1ccccc12,56.9*,5.5,57.6,20.4,87.4*,29.7,9.2,x,97.4*,
CCOc1ccc2nc(N/C(N)=N/C(=S)Nc3ccc(C)c(C)c3)nc(C)c2c1,24.6,-1.4,55.0,-19.4,-0.5,12.0,x,x,x,
CCC(=O)Nc1cc(-c2cc3ccccc3oc2=O)ccc1OC,-14.1,4.7,3.3,1.2,0.0,-1.3,x,x,x,
